Results: PubChem BioAssay AID1159580 (chemical genetic matrix, 2015)
Among all 5,500 compounds or so, about 2,000 (36%) were called active. About 18% were inconclusive and are not listed. Cut-off read from the data, not from the text of the source: active = normalized growth mostly below about 0.91 (no sharp cut-off); inconclusive = no clear call, values can overlap the other calls; inactive = mostly above about 0.92. The list shows a part of the results.

Experiment: chemical genetic growth profiling, strain panel (AID 1159580);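 note: tested at 20 µM; growth read once vehicle control cultures reached saturation at 30 °C; 1 = growth at the plate median or of vehicle wells; lower values mean less growth of the strain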
Conditions: growth OD
[1] = S. cerevisiae deletion strains, locus YAL013W, strain DEP1, stronger effect = lower value
[2] = S. cerevisiae deletion strains, locus YDR150W, strain NUM1, stronger effect = lower value
[3] = S. cerevisiae deletion strains, locus YGR078C, strain PAC10, stronger effect = lower value
[4] = S. cerevisiae deletion strains, locus YMR307W, strain GAS1, stronger effect = lower value
[5] = S. cerevisiae deletion strains, locus YPL055C, strain LGE1, stronger effect = lower value
[6] = S. cerevisiae deletion strains, locus YBR229C, strain ROT2, stronger effect = lower value
[7] = S. cerevisiae deletion strains, locus YDL101C, strain DUN1, stronger effect = lower value
[8] = S. cerevisiae deletion strains, locus YDL134C, strain PPH21, stronger effect = lower value
[9] = S. cerevisiae deletion strains, locus YEL061C, strain CIN8, stronger effect = lower value
[10] = S. cerevisiae deletion strains, locus YHR030C, strain SLT2, stronger effect = lower value
[11] = S. cerevisiae deletion strains, locus YHR087W, strain rtc3, stronger effect = lower value
[12] = S. cerevisiae deletion strains, locus YJL187C, strain SWE1, stronger effect = lower value
[13] = S. cerevisiae deletion strains, locus YJR043C, strain POL32, stronger effect = lower value
[14] = S. cerevisiae deletion strains, locus YJR075W, strain HOC1, stronger effect = lower value
[15] = S. cerevisiae deletion strains, locus YLR039C, strain RIC1, stronger effect = lower value
[16] = S. cerevisiae deletion strains, locus YLR058C, strain SHM2 (second series), stronger effect = lower value
[17] = S. cerevisiae deletion strains, locus YLR085C, strain ARP6, stronger effect = lower value
[18] = S. cerevisiae deletion strains, locus YLR262C, strain YPT6, stronger effect = lower value
[19] = S. cerevisiae deletion strains, locus YML094W, strain GIM5, stronger effect = lower value
[20] = S. cerevisiae deletion strains, locus YMR219W, strain ESC1, stronger effect = lower value
[21] = S. cerevisiae deletion strains, locus YMR263W, strain SAP30, stronger effect = lower value
[22] = S. cerevisiae deletion strains, locus YNL153C, strain GIM3, stronger effect = lower value
[23] = S. cerevisiae deletion strains, locus YNL298W, strain CLA4 (second series), stronger effect = lower value
[24] = S. cerevisiae deletion strains, locus YNL322C, strain KRE1, stronger effect = lower value
[25] = S. cerevisiae deletion strains, locus YNR030W, strain Alg12, stronger effect = lower value
[26] = S. cerevisiae deletion strains, locus YPL241C, strain CIN2, stronger effect = lower value
[27] = S. cerevisiae deletion strains, locus YPR135W, strain CTF4, stronger effect = lower value

Measured: normalized growth

O=c1[nH]c2cc(C(F)(F)F)ccc2n1-c1cc(C(F)(F)F)ccc1O
inactive: [1] 1.02 | S. cerevisiae deletion strains, locus YAL040C, strain CLN3, stronger effect = lower value 0.998 | S. cerevisiae deletion strains, locus YCL061C, strain MRC1 (second series), stronger effect = lower value 1.01 | [2] 1.01 | S. cerevisiae deletion strains, locus YDR363W, strain ESC2, stronger effect = lower value 1.01 | S. cerevisiae deletion strains, locus YER002W, strain NOP16, stronger effect = lower value 1.02 | [3] 1.03 | [4] 1.02 | S. cerevisiae deletion strains, locus YNL175C, strain NOP13, stronger effect = lower value 0.961 | S. cerevisiae deletion strains, locus YNL197C, strain WHI3, stronger effect = lower value 0.995 | S. cerevisiae deletion strains, locus YNL224C, strain SQS1, stronger effect = lower value 0.998 | S. cerevisiae deletion strains, locus YOR083W, strain WHI5 (second series), stronger effect = lower value 0.903 | [5] 1.01

Cn1c(=S)[nH]c2cc(C(F)(F)F)ccc21
inactive: [1] 0.977 | [6] 0.987 | [7] 0.968 | [8] 0.979 | [2] 0.959 | [3] 0.975 | [10] 0.767 | [11] 1 | [12] 0.98 | [13] 0.978 | [14] 1.02 | [16] 0.974 | [19] 0.911 | [20] 0.987 | [21] 0.966 | [4] 0.718 | [22] 0.997 | [24] 0.998 | [25] 0.946 | [5] 0.866 | [26] 0.925 | S. cerevisiae strains, strain wild type, stronger effect = lower value 0.969
active: [9] 0.888 | [15] 0.538 | [17] 0.378 | [18] 0.733 | [23] 0.803 | [27] 0.617

FC(F)(F)c1ccc2[nH]c(=S)[nH]c2c1
inactive: [1] 0.995 | [6] 0.996 | S. cerevisiae deletion strains, locus YCL061C, strain MRC1, stronger effect = lower value 0.983 | [7] 0.983 | [8] 0.99 | [2] 0.986 | [9] 0.998 | [3] 0.982 | S. cerevisiae deletion strains, locus YGR229C, strain SMI1, stronger effect = lower value 1 | [10] 0.89 | [11] 0.999 | [12] 0.997 | [13] 0.986 | [14] 1.01 | [15] 0.952 | [16] 0.994 | [17] 0.955 | [18] 0.963 | [19] 0.905 | [20] 1 | [21] 1.02 | S. cerevisiae deletion strains, locus YNL128W, strain TEP1, stronger effect = lower value 0.993 | [22] 1 | [23] 0.979 | [24] 0.997 | [25] 0.977 | S. cerevisiae deletion strains, locus YOL006C, strain TOP1, stronger effect = lower value 0.997 | [5] 0.98 | [26] 0.966 | [27] 0.779
